An excerpt weighted towards active compounds, which were near 0.9% of everything screened.
SRC1 TRFRET art: flags TR-FRET format artefacts in PPARgamma SRC-1 recruitment agonist screen | TR-FRET detection artefact counter-screen, emission ratio; hits give high values | TR-FRET ratio at 8 µM | 99,000 tested, 0.34% active; in the data active = TR-FRET ratio above about 2300
TR-FRET SRC-2 ct: TR-FRET artefact, counter-screen to PPARgamma/SRC-2 agonist assay; hits give high values; 200,000 tested, 0.4% active; TR-FRET ratio at 8 µM; in the data active = TR-FRET ratio above about 2000
PPARg SRC1 recr: promotes SRC-1 coactivator recruitment by human PPARgamma; PPARgamma-SRC-1 coactivator recruitment biochemical assay; activation, % at 8 µM; P37231; 200,000 tested, 0.41% active; in the data active = activation above about 19%
SRC3 TRFRET art: counter-screen for PPARgamma SRC-3 recruitment agonists: TR-FRET artefact | PPARgamma/SRC-3 format; hits give high values | TR-FRET ratio at 8 µM | 99,000 tested, 0.39% active | AID 1048; in the data active = TR-FRET ratio above about 2000
PPARg SRC3 recr: PPARgamma-driven SRC-3 recruitment agonism; biochemical PPARgamma/SRC-3 coactivator recruitment assay; activation, % at 8 µM; 200,000 tested, 0.26% active; in the data active = activation above about 23%
PPARg SRC2 recr: promotes SRC-2 coactivator recruitment by human PPARgamma; PPARgamma LBD-SRC-2 recruitment, biochemical; activation, % at 8 µM; P37231; 200,000 tested, 0.34% active; AID 1032
PPARg SRC2 conf: confirmation of agonists of SRC-2 recruitment by human PPARgamma; biochemical SRC-2 recruitment by PPARgamma; activation, % at 8 µM; AID 1297; shares compounds with PPARg SRC3 recr; 790 tested, 52% active
PPARg SRC1 ag: human PPARgamma SRC-1 recruitment agonism, confirmation; shares compounds with PPARg SRC3 recr; PPARgamma–SRC-1 coactivator recruitment biochemical assay; activation, % at 8 µM; 790 tested, 43% active; in the data active = activation above about 20%
PPARg SRC3 conf: confirmation of agonists of SRC-3 recruitment by human PPARgamma. activation, % at 8 µM. AID 1301. shares compounds with PPARg SRC3 recr. 790 tested, 29% active. biochemical PPARgamma-SRC-3 coactivator recruitment, agonist mode; in the data active = activation above about 24%
Each line names hits and unclear results; the compound was inactive in the other large screens (follow-up assays come after a bar, where shown). Cut-off read from the data, not from the text of the source, unless noted: active = activation above about 22%; inactive = the rest.

O=C(CSc1c2c(nc3ccccc13)CCCC2)NCc1ccco1	PPARg SRC1 recr 21 | PPARg SRC2 conf inactive | PPARg SRC1 ag inactive | PPARg SRC3 conf inactive
O=C(Nc1nnc(-c2ccco2)s1)C1CCN(S(=O)(=O)c2ccc(Cl)cc2)CC1	PPARg SRC1 recr 34, PPARg SRC3 recr 36 (no result: SRC1 TRFRET art, SRC3 TRFRET art) | PPARg SRC2 conf 24 | PPARg SRC1 ag inactive | PPARg SRC3 conf inactive
COc1ccc(/C(O)=C2\C(=O)C(=O)N(c3cc(C)on3)C2c2ccc(OC)c(OC)c2)cc1OC (stereo not drawn)	none (no result: SRC1 TRFRET art, SRC3 TRFRET art)
Cc1cc(C)cc(-n2c3nc4ccccc4nc3c3c(=O)n(Cc4ccco4)cnc32)c1	none (no result: SRC1 TRFRET art, SRC3 TRFRET art)
Fc1cccc(NC(=S)NNc2c3ccccc3nc3ccccc23)c1	SRC1 TRFRET art 3530, TR-FRET SRC-2 ct 2526, PPARg SRC1 recr 45, SRC3 TRFRET art 2517, PPARg SRC2 recr 53 | PPARg SRC2 conf inactive | PPARg SRC1 ag inactive | PPARg SRC3 conf inactive
O=C(CSc1c2c(nc3cc(Cl)ccc13)CCCC2)NCCCN1CCOCC1	PPARg SRC1 recr 25, SRC3 TRFRET art 2060, PPARg SRC2 recr 26 | PPARg SRC2 conf inactive | PPARg SRC1 ag inactive | PPARg SRC3 conf inactive
COCCCNC(=O)CN(CCc1ccccc1)S(=O)(=O)c1ccc(C)cc1	none
CC(C)c1nnc(N2C(=O)C(O)=C(C(=O)c3cccs3)C2c2ccccc2)s1 (stereo not drawn)	SRC1 TRFRET art 2598, TR-FRET SRC-2 ct 2400, PPARg SRC1 recr 38, SRC3 TRFRET art 2283, PPARg SRC2 recr 31 | PPARg SRC2 conf inactive | PPARg SRC1 ag inactive | PPARg SRC3 conf inactive
S=c1[nH]nc(-c2ccccc2)o1	TR-FRET SRC-2 ct 2863, PPARg SRC1 recr 56, PPARg SRC3 recr 71, PPARg SRC2 recr 67 (no result: SRC1 TRFRET art, SRC3 TRFRET art) | PPARg SRC2 conf 52 | PPARg SRC1 ag 37 | PPARg SRC3 conf 35
CCN(CC)C(=O)C(=O)N/N=C/c1ccc(F)cc1	none
N#Cc1cc2ccccc2nc1SCC(=O)Nc1ccc(S(=O)(=O)N2CCCC2)cc1	TR-FRET SRC-2 ct 3014, PPARg SRC1 recr 19 (no result: SRC1 TRFRET art, SRC3 TRFRET art) | PPARg SRC2 conf inactive | PPARg SRC1 ag inactive | PPARg SRC3 conf inactive
COc1cccc(NC(=S)N(Cc2ccc(Cl)cc2)Cc2ccc(C(=O)O)cc2)c1	none
Cc1ccccc1-c1ccc(C=Nc2c(C)n(C)n(-c3ccccc3)c2=O)o1	TR-FRET SRC-2 ct 2051, PPARg SRC1 recr 24, PPARg SRC2 recr 35 (no result: SRC1 TRFRET art, SRC3 TRFRET art) | PPARg SRC2 conf 24 | PPARg SRC1 ag inactive | PPARg SRC3 conf inactive
CCNc1ccc2noc3c2c1C(=O)c1ccccc1-3	none (no result: SRC1 TRFRET art, SRC3 TRFRET art)
COc1ccccc1-c1n[nH]c(=S)o1	TR-FRET SRC-2 ct 2562, PPARg SRC1 recr 36, PPARg SRC3 recr 59, PPARg SRC2 recr 48 (no result: SRC1 TRFRET art, SRC3 TRFRET art) | PPARg SRC2 conf 46 | PPARg SRC1 ag 35 | PPARg SRC3 conf 30
COc1ccc(C2CC(c3cccs3)=NN2C(=O)COC(=O)C2CCCCC2)cc1OC (stereo not drawn)	none
N#CC(=C1N=c2ccccc2=N1)c1c(O)[nH]c2ccccc12	none (no result: SRC1 TRFRET art, SRC3 TRFRET art)
COc1ccc(N2C(=O)c3ccccc3NC2c2ccc(OC)c(COc3ccccn3)c2)cc1 (stereo not drawn)	none
CC(O/N=C\c1ccccc1O)C(=O)Nc1ccccc1C(=O)N1CCOCC1 (stereo not drawn)	none
Cc1nn(Cc2ccccc2Cl)c(C)c1NC(=O)CCCn1nc([N+](=O)[O-])c(Cl)c1C	none
COc1ccc(Cl)cc1-c1n[nH]c(=S)o1	TR-FRET SRC-2 ct 3750, PPARg SRC1 recr 57, PPARg SRC3 recr 119, PPARg SRC2 recr 104 (no result: SRC1 TRFRET art, SRC3 TRFRET art) | PPARg SRC2 conf 72 | PPARg SRC1 ag 50 | PPARg SRC3 conf 49
COc1cccc(C2/C(=C(\O)c3ccc(OC)c(OC)c3)C(=O)C(=O)N2c2cc(C)on2)c1 (stereo not drawn)	PPARg SRC3 recr 27.9, PPARg SRC2 recr 29.2 (no result: SRC1 TRFRET art, SRC3 TRFRET art) | PPARg SRC2 conf 24.2 | PPARg SRC1 ag inactive | PPARg SRC3 conf inactive
CSc1ccccc1-c1n[nH]c(=S)o1	SRC1 TRFRET art 4008, TR-FRET SRC-2 ct 3652, PPARg SRC1 recr 70, SRC3 TRFRET art 3610, PPARg SRC3 recr 44, PPARg SRC2 recr 96 | PPARg SRC2 conf 51 | PPARg SRC1 ag 33 | PPARg SRC3 conf 34
CC1(C)Cc2ccccc2-c2nc3n(c(=O)c21)CCS3	none
N#CC1=C2SCN(c3ccccc3)CN2C(=O)CC1c1c(Cl)cccc1Cl (stereo not drawn)	none (no result: SRC1 TRFRET art, SRC3 TRFRET art)
S=C(NCc1ccc2c(c1)OCO2)Nc1ccc2nsnc2c1	SRC1 TRFRET art 3812, TR-FRET SRC-2 ct 2840, PPARg SRC1 recr 61.4, SRC3 TRFRET art 3652, PPARg SRC3 recr 56.4, PPARg SRC2 recr 90.9 | PPARg SRC2 conf 22.6 | PPARg SRC1 ag 28.0 | PPARg SRC3 conf inactive
CN(C)CCCN1C(=O)C(O)=C(C(=O)c2cc3ccccc3o2)C1c1ccccc1 (stereo not drawn)	TR-FRET SRC-2 ct 3299, PPARg SRC1 recr 53, PPARg SRC3 recr 90, PPARg SRC2 recr 73 (no result: SRC1 TRFRET art, SRC3 TRFRET art) | PPARg SRC2 conf 70 | PPARg SRC1 ag 50 | PPARg SRC3 conf 45
C=CCCCCCCCC(=O)OC	PPARg SRC1 recr 22 | PPARg SRC2 conf inactive | PPARg SRC1 ag inactive | PPARg SRC3 conf inactive
COc1ccc(NC(=O)NCc2ccc3c(c2)OCO3)cc1	none
CCN1CCCC1CNC(=O)CSc1cc(=O)n(CC)c2ccccc12 (stereo not drawn)	TR-FRET SRC-2 ct 2187, PPARg SRC1 recr 23, PPARg SRC3 recr 42, PPARg SRC2 recr 26 (no result: SRC1 TRFRET art, SRC3 TRFRET art) | PPARg SRC2 conf 27 | PPARg SRC1 ag inactive | PPARg SRC3 conf inactive
O=C(CSc1nnc(-c2ccc(S(=O)(=O)N3CCOCC3)cc2)o1)c1ccccc1F	none (no result: SRC1 TRFRET art, SRC3 TRFRET art)
CN(C)N=C1c2cc(S(=O)(=O)N3CCOCC3)ccc2-c2ccc(S(=O)(=O)N3CCOCC3)cc21	none
O=C(O)CSc1c2c(nc3cc(C(=O)N4CCCC4)ccc13)CCCC2	none
O=c1oc(-c2ccccc2F)nc2c1cnn2-c1ccccc1	PPARg SRC1 recr 23 (no result: SRC1 TRFRET art, SRC3 TRFRET art) | PPARg SRC2 conf inactive | PPARg SRC1 ag 25 | PPARg SRC3 conf 27
CCCOc1ccc(C2C(C(=O)c3ccco3)=C(O)C(=O)N2CCCn2ccnc2)cc1 (stereo not drawn)	PPARg SRC1 recr 18.9 (no result: SRC1 TRFRET art, SRC3 TRFRET art) | PPARg SRC2 conf inactive | PPARg SRC1 ag inactive | PPARg SRC3 conf inactive
Cc1nc2ccc3nc(NC(=O)c4ccco4)sc3c2s1	PPARg SRC1 recr 23 (no result: SRC1 TRFRET art, SRC3 TRFRET art) | PPARg SRC2 conf inactive | PPARg SRC1 ag inactive | PPARg SRC3 conf inactive
Cc1ccc(CNC(=O)CSc2c3c(nc4cc(Cl)ccc24)CCCC3)o1	PPARg SRC2 recr 28 (no result: SRC1 TRFRET art, SRC3 TRFRET art) | PPARg SRC2 conf 27 | PPARg SRC1 ag inactive | PPARg SRC3 conf inactive
